From PubChem BioAssay (NCI)
Compounds without any hit were thinned out: in the full panel of roughly 83,000, 20% have a hit.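 96-well plates, one dose, 48 hours. Percent growth reported; active if below 10.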 Unmarked numbers belong to inactive results. Activity calls are given as the source filed them.

Legend:
Experiment in all cases: NCI-60 one-dose screen, 48 h (100 = growth as untreated, 0 = no growth, -100 = all killed)
Settings in all cases: 10 µM unless noted
MALME-3M melanoma = tested on: MALME-3M melanoma
MDA-MB-231 breast = tested on: MDA-MB-231 breast
RXF 393 renal = tested on: RXF 393 renal
SF-268 CNS = tested on: SF-268 CNS
SF-295 CNS = tested on: SF-295 CNS
SF-539 CNS = tested on: SF-539 CNS
UACC-257 melanoma = tested on: UACC-257 melanoma
M14 melanoma = tested on: M14 melanoma
HCT-15 colon = tested on: HCT-15 colon

SMILES	growth (MALME-3M melanoma)	growth (MDA-MB-231 breast)	growth (RXF 393 renal) [%]	growth (SF-268 CNS) [%]	growth (SF-295 CNS)	growth (SF-539 CNS)	growth (UACC-257 melanoma) [%]	growth (M14 melanoma)	growth (HCT-15 colon) [%]
Cn1cc(-c2csc(-c3cn(C)c4ncccc34)n2)c2cc(F)cnc21	80.7%	62.6%	82.4	95.4	69.5%	101%	84.1	62.8%	61
Cn1cc(-c2csc(-c3c[nH]c4ncccc34)n2)c2cc(Br)cnc21	32.8%	-1.21% (active)	26.1	64.8	-1.78% (active)	70.1%	57.1	35.2%	66.8
CSc1nc2c(c(=O)n1C)C(c1ccccc1)C1=C(N2)/C(=C/c2ccccc2)CCC1 (configuration not stated)	70.4%	53.5%	36.9	62.6	7.45% (active)	63.4%	52.2	65.9%	58.9
CCOC(=O)C(Cc1ccccc1)(C(=O)OCC)C(Br)C(=O)c1ccccc1 (configuration not stated)	54.2%	64.2%	75.5	88	94.5%	105%	70.9	84.1%	41.9
COc1ccc(-c2nc3sccn3c2-c2ccnc(S(C)(=O)=O)n2)cc1	75.1%	84.3%	97.5	95	74.9%	109%	111	102%	84.3
CCC(C)CC(CC)NCCN1CCN(C(CC)CC(C)CC)C1=S (configuration not stated)	-33.8% (active)	-12.4% (active)	–	61.8	56.1%	69.2%	39.5	-47.3% (active)	22.5
O=C1Cc2cc(CCn3cncn3)c(Cl)cc2N1	93.8%	56%	62	110	69.3%	–	51.7	24%	54.6
CCn1c2ccccc2c2ccc(C(C)=O)cc21	113%	114%	105	90.8	116%	96.5%	108	–	107
O=C1Cc2cc(CCN3CCN(CCOCCO)CC3)c(Cl)cc2N1Cc1ccc(-c2ccccc2-c2nn[nH]n2)cc1	91.8%	92.1%	113	117	93.5%	–	81.4	92.6%	86.6
Cc1nn(-c2ccccc2)c2nc3c(nc12)C(=O)CCC3	98%	108%	116	103	–	–	99.8	106%	88.5
Cc1c(C(N)=O)sc2c1c(=O)n(Cc1ccccc1)c1nnc(S(=O)(=O)CC(=O)Nc3ccc(Cl)cc3)n21	30%	20.5%	41.8	73.6	35.1%	–	47.4	45.2%	73.1
O=C1c2ccccc2-c2c1nc1ccccc1[n+]2[O-]	90.2%	108%	–	98.2	108%	101%	107	97.9%	101
COc1ccc2c(c1)nc(N)c1c3cc(C)c(C)cc3cn21	76.5%	84.6%	78.1	75.6	64.3%	95.7%	83.7	–	48.7
Cc1nn(-c2ccccc2)c2ncc3c(c12)C(=O)N(Cc1ccccc1)C3=O	72%	14.3%	68	81.3	1.19% (active)	–	94.3	68.7%	86.3
Cc1nn(-c2ccccc2)c2nc(Cl)c(/C=C/C(=O)c3ccccc3)c(-c3ccccc3)c12	101%	111%	103	106	105%	–	114	90.1%	101
CCCCC(C#N)C(N)=O (configuration not stated)	107%	104%	121	114	–	96.9%	–	104%	105
COC(=O)[C@]1(C(C)C)N[C@H](c2cn(-c3ccccc3)nc2-c2ccccc2)[C@@H]2C(=O)N(c3ccc(Cl)cc3)C(=O)[C@@H]21	107%	105%	113	90.8	106%	–	107	87.6%	96
O=C1CN(CO)C(=O)CN1CO	103%	108%	–	105	101%	115%	99.8	104%	106
Cc1nn(-c2ccc(Cl)cc2)c2nc3c(nc12)c(=O)oc1ccccc13	108%	110%	136	104	92.7%	–	104	107%	103
CN=C(NC)N/N=C(C)\C=N\NC(=NC)NC	105%	97.8%	–	99.5	96.5%	99.1%	100	101%	101
CCSc1nnc2n(Cc3ccccc3)c(=O)c3c(C)c(C(N)=O)sc3n12	105%	103%	103	95.1	91.4%	–	100	112%	97.9
Cc1cc(C)c(OC(=O)CSc2nc3ccccc3c(=O)n2CCc2ccccc2)cc1C	–	80.1%	–	97.1	87.3%	97.3%	103	102%	52.7

SMILES	growth (MALME-3M melanoma)	growth (MDA-MB-231 breast)	growth (RXF 393 renal) [%]	growth (SF-268 CNS) [%]	growth (SF-295 CNS)	growth (SF-539 CNS)	growth (UACC-257 melanoma) [%]	growth (M14 melanoma)	growth (HCT-15 colon) [%]
COC(=O)[C@]1(CCSC)N[C@H](c2cn(-c3ccccc3)nc2C)[C@@H]2C(=O)N(c3ccc(C)cc3)C(=O)[C@@H]21	99%	104%	133	98.2	97%	–	102	96.6%	96.7
NC(N)=NN=c1c(=O)c2ccccc2c1=O	-96.4% (active)	90.8%	–	50.6	66%	112%	106	-90.8% (active)	43.4
CCCCOc1ccc(C(C)(C)c2ccc(OCCCC)cc2)cc1	98.7%	111%	125	115	–	92.1%	–	104%	107
Oc1ccccc1/C=N\Nc1ccccc1	95%	26.7%	–	61.8	19.9%	3.41% (active)	95.7	39.4%	25.6
Cc1nn(-c2ccc(Br)cc2)c2nc3c(nc12)C(=O)C(=O)c1ccccc1-3	91.2%	78.7%	111	101	97.5%	–	98.6	98.2%	90.5
O=C(Cc1ccccn1)C(F)(F)C(F)(F)C(F)(F)F	110%	102%	125	125	–	104%	–	110%	109
Cc1nn(-c2ccc(Cl)cc2)c2nc3c(nc12)C(=O)c1ccccc1-3	84.7%	52.7%	45.4	72.4	36.4%	–	91.5	70.5%	98.5
Cc1c(C(N)=O)sc2c1c(=O)n(Cc1ccccc1)c1nnc(SCC(=O)Nc3ccc(Cl)cc3)n21	15.8%	-6.85% (active)	38	60.1	49.4%	–	35.3	40.5%	82.5
COc1ccc(-n2nc3c(c2-c2ccc(OC)c(OC)c2)-c2oncc2CC3)cc1	100%	80%	83.8	84	84%	114%	110	93.6%	55.9
Cc1nc2cc(NC(=O)CN3CCN(CCN4C(=O)c5cccc6cccc(c56)C4=O)CC3)ccc2s1	70.6%	72.2%	47.8	46.2	48.3%	59.4%	76.8	89%	45
Cc1ccc(NC(=O)CSc2nnc3n(Cc4ccccc4)c(=O)c4c(C)c(C(N)=O)sc4n23)cc1	11.4%	-6.14% (active)	79.9	55.8	53%	–	56.4	60.5%	84.4
Cc1nn(-c2ccccc2)c(Cl)c1C(CC(=O)c1ccc(Cl)cc1)CC(=O)c1ccc(Cl)cc1	94.7%	80.5%	92.2	91.3	92.4%	–	100	83.9%	86.6
COc1cc(/C=C/C(=O)Nc2cccnc2Nc2cc(OC)c(OC)c(OC)c2)cc(OC)c1OC	107%	90.7%	108	105	92.8%	98.1%	93.4	–	97.3
COc1cc2c(cc1OC)C1CCN3C(=O)CCC3N1CC2 (configuration not stated)	117%	116%	106	103	113%	118%	108	116%	110
c1ccc(-c2nn[nH]n2)c(-c2ccc(CN3CCN(c4nsc5ccccc45)CC3)cc2)c1	108%	88.6%	113	98.3	94.1%	–	99.8	108%	82.9
Cc1nn(-c2ccc(Cl)cc2)c2nc3c(nc12)C(=O)C(=O)c1ccccc1-3	36.8%	40.4%	89.6	89.3	12.1%	–	69.2	75.5%	73.9
COc1ccc(C(=O)/C=C/c2c(Cl)nc3c(c(C)nn3-c3ccccc3)c2-c2ccc(Br)cc2)cc1	102%	105%	101	103	103%	–	108	100%	102
COc1cc(C2NC(c3ccc(Cl)cc3)C(C)/C(=N/NC(N)=S)C2C)cc(OC)c1OC (configuration not stated)	73%	101%	85.9	101	117%	88.8%	103	–	81.9
OCCOc1c(Cl)cc(Cl)cc1Cl	101%	87.3%	–	103	100%	102%	90.3	107%	104
COC(=O)[C@]1(CCSC)N[C@H](c2cn(-c3ccccc3)nc2C)[C@@H]2C(=O)N(c3ccccc3)C(=O)[C@@H]21	105%	109%	109	114	106%	–	113	95.9%	112
COc1ccc(C2=NNC(c3cc(Cc4ccc(O)c(C5CC(c6ccc(OC)cc6)=NN5)c4)ccc3O)C2)cc1 (configuration not stated)	78.9%	58.3%	72.6	44	6.47% (active)	57.2%	70.6	–	43.3
